Data as given in publication PMC4336329 (PLoS ONE, 2015).
Out of some 310,000 compounds screened, about 14,000 (4.5%) showed an effect of 50% or more. Effects have a minus sign here. Only a selection was taken, and strong results are over-represented in it overall.

What follows are compounds tested against human ether-à-go-go-related gene (hERG) potassium channel (human, UniProt Q12809) (assay: primary screen, population patch clamp on CHO cells stably expressing hERG; higher = less effect of the substance).
human ether-à-go-go-related gene (hERG) potassium channel, sequence (Q12809 whole entry, looked up): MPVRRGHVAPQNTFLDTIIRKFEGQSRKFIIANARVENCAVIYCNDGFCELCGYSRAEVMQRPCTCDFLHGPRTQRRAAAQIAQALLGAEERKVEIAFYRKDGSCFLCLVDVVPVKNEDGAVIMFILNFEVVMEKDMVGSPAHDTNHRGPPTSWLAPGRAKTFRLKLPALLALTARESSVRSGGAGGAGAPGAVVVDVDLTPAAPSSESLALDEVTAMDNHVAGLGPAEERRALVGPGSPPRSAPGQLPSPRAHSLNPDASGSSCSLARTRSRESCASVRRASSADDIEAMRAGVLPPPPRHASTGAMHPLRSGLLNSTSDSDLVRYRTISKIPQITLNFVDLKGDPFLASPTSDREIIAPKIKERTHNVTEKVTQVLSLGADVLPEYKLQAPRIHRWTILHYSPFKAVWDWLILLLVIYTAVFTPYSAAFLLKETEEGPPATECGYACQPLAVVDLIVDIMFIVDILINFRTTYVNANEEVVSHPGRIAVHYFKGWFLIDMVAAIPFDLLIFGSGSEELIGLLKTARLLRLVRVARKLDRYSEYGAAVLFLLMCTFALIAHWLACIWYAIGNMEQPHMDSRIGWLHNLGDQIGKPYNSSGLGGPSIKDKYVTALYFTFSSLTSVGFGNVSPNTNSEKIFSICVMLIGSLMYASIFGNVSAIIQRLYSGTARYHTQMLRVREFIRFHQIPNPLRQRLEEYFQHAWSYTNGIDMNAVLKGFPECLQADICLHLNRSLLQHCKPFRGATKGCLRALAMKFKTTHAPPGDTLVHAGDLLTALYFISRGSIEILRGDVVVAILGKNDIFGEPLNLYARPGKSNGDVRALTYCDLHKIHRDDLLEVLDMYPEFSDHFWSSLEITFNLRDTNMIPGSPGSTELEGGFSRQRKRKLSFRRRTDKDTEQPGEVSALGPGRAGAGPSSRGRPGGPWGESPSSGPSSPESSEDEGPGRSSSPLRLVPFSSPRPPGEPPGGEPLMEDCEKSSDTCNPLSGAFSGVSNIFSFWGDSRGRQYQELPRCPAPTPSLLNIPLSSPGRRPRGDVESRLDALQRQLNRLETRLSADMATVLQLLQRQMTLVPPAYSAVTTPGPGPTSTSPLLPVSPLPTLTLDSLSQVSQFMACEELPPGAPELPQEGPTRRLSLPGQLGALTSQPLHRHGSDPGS
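Also: peak tail current of the secondary pulse compared with the same well before compound.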

Going from `COc1ccc(C2C3CCCCC3(O)CCN2C(=O)c2cccs2)cc1` (centres unmarked) to `COc1ccc(C(=O)ON=C2CCN(C)CC2)cc1.Cl`, the “hERG current change (%, negative = inhibition) at 10uM” value rises from 5.52% to 12.8%.

Going from `CC(C)(C)C(=O)Nc1nnc(SCC(=O)NC2CCCCC2)s1` to `COc1ccc(C(=O)NCC(=O)NCC2(N(C)C)CCCCC2)cc1OC`, the “hERG current change (%, negative = inhibition) at 10uM” value rises from 2.34% to 3.45%.

Compared with `COc1ccc(S(=O)(=O)N2CCC(C(=O)NCCN3CCOCC3)CC2)cc1`, `Cc1ccc(OCCCN2CCOCC2)cc1` is lower in “hERG current change (%, negative = inhibition) at 10uM” value: 14.2% for the first, 13.3% for the second.

Compared with `CC1=NN(c2ccccc2)C(=O)C1/C=C1\C(=O)NC(=O)N(c2cc(C)cc(C)c2)C1=O` (centres unmarked), `COc1ccc(C(C(=O)NC2CCCC2)N(C(=O)c2ccoc2C)c2cc(C)cc(C)c2)cc1` (centres unmarked) is lower in “hERG current change (%, negative = inhibition) at 10uM” value: 6.47% for the first, -10.9% for the second.

Compared with `Cc1sc2nc(CSCC(=O)Nc3c(F)cccc3F)[nH]c(=O)c2c1C`, `O=C(CSc1nnc(CNC(=O)c2ccco2)o1)Nc1nc2ccccc2s1` is higher in “hERG current change (%, negative = inhibition) at 10uM” value: 7.01% for the first, 16.1% for the second.

Going from `CC(C)CNc1nnnc2c1sc1nc(N3CCOCC3)c3c(c12)CC(C)(C)SC3` to `COc1ccc(C(=O)ON=C2CCN(c3ccc([N+](=O)[O-])cc3)CC2)cc1`, the “hERG current change (%, negative = inhibition) at 10uM” value falls from -20.8% to -68.5%.

Compared with `Cc1ccc(Sc2ccc(S(=O)(=O)Nc3ccc(CC(=O)O)cc3)cc2)cc1C`, `O=C(O)c1ccc(NS(=O)(=O)c2ccc3c(c2)OCCCO3)cc1` is higher in “hERG current change (%, negative = inhibition) at 10uM” value: 3.13% for the first, 4.23% for the second.

First: CCN(c1ccccc1)S(=O)(=O)c1ccc(C(=O)NCCc2ccc(S(N)(=O)=O)cc2)cc1
Second: CCN(c1ccccc1)S(=O)(=O)c1ccc(C(=O)Nc2ccncc2)cc1
The “hERG current change (%, negative = inhibition) at 10uM” value of the first is higher: 5.49% for the first, -68.7% for the second.

Compared with `CN(c1ccccc1)S(=O)(=O)c1ccc(C(=O)Nc2ccncc2)cc1`, `CCN(c1ccccc1)S(=O)(=O)c1ccc(C(=O)Nc2ccccn2)cc1` is higher in “hERG current change (%, negative = inhibition) at 10uM” value: -9.83% for the first, -8.37% for the second.

Going from `COc1cc(C(=O)NCC2(N(C)C)CCCCC2)ccc1OCc1ccccc1` to `COc1ccccc1NS(=O)(=O)c1cccc(C(=O)NCC2(N(C)C)CCCCC2)c1`, the “hERG current change (%, negative = inhibition) at 10uM” value rises from -59.7% to -22.2%.

Going from `CNC(=O)c1ccc(OCc2ccccc2)c(OC)c1` to `CNC(=O)COC(=O)c1ccccc1Oc1ccccc1`, the “hERG current change (%, negative = inhibition) at 10uM” value falls from 3.11% to -5.63%.

Compared with `CN(C)C1(CNC(=O)c2cccc(S(=O)(=O)NCc3ccccc3)c2)CCCCC1`, `CCN(c1ccccc1)S(=O)(=O)c1cccc(C(=O)NCC2(N(C)C)CCCCC2)c1` is lower in “hERG current change (%, negative = inhibition) at 10uM” value: -49.5% for the first, -60.5% for the second.

First: CCN(c1ccccc1)S(=O)(=O)c1ccc(C(=O)NCC2(N(C)C)CCCCC2)cc1
Second: COc1ccccc1NS(=O)(=O)c1ccc(C(=O)NCC2(N(C)C)CCCCC2)cc1
The “hERG current change (%, negative = inhibition) at 10uM” value of the first is lower: -57.8% for the first, 3.78% for the second.

First: O=C(NCCNC(=O)c1ccccn1)c1cccc(F)c1
Second: O=C(CCC(=O)Nc1ccccc1)N/N=C/c1ccc2c(c1)OCO2
The “hERG current change (%, negative = inhibition) at 10uM” value of the first is lower: 23.7% for the first, 28.7% for the second.

Compared with `O/N=C/C1=C(Cl)c2ccccc2CC1`, `O=C1OC(C(=O)Nc2nccs2)Cc2ccccc21` (centres unmarked) is higher in “hERG current change (%, negative = inhibition) at 10uM” value: -4.9% for the first, 12.7% for the second.

First: Cc1ccccc1NC(=O)COC(=O)c1cccc(S(=O)(=O)N2CCCCC2)c1
Second: C[C@H](NC(=O)C1CCN(S(=O)(=O)c2ccccc2)CC1)C(=O)NCc1cccc(C(F)(F)F)c1
The “hERG current change (%, negative = inhibition) at 10uM” value of the first is lower: -6.55% for the first, -2.33% for the second.

Compared with `Cc1ccc(C(=O)N2CCN(C34CC5CC(CC(C5)C3)C4)CC2)o1`, `CN1CCN(S(=O)(=O)c2cc(C(F)(F)F)ccc2Cl)CC1.Cl` is higher in “hERG current change (%, negative = inhibition) at 10uM” value: -29.4% for the first, 10.4% for the second.

Going from `CCc1nnc(NC(=O)CSc2nnc(-c3ccco3)n2CCOC)s1` to `CCN(C(=O)c1cc2c(=O)n3ccccc3nc2n1C)C1CCCCC1`, the “hERG current change (%, negative = inhibition) at 10uM” value falls from 9.29% to 6.65%.

Going from `CC1CCN(c2oc(-c3ccco3)nc2S(=O)(=O)c2ccccc2)CC1` to `O=C(c1ccccc1S(=O)(=O)NCc1ccccc1)N1CCCC1`, the “hERG current change (%, negative = inhibition) at 10uM” value rises from -6.14% to -4.43%.

Going from `CC(Cc1cccs1)NC(=O)Nc1ccc(Cl)cc1` (centres unmarked) to `CC(=O)N1CCOc2cc(S(=O)(=O)NCc3ccc(F)cc3)c(C)cc21`, the “hERG current change (%, negative = inhibition) at 10uM” value falls from 1.12% to -16.6%.

Compared with `Cc1ccc(C(=O)OC2CCN(c3ccc([N+](=O)[O-])cc3)CC2)cc1`, `Cc1ccc(C(=O)ON=C2CCN(c3ccc([N+](=O)[O-])cc3)CC2)cc1` is lower in “hERG current change (%, negative = inhibition) at 10uM” value: -1.78% for the first, -60.9% for the second.

Going from `O=C(ON=C1CCN(c2ccc([N+](=O)[O-])cc2)CC1)c1ccccc1` to `CCCOc1ccc(C(=O)ON=C2CCN(C)CC2)cc1.Cl`, the “hERG current change (%, negative = inhibition) at 10uM” value rises from -47.5% to -9.07%.

Compared with `CCOc1ccc(/C=C/c2[nH]c(=O)[nH]c(=O)c2[N+](=O)[O-])cc1`, `O=c1[nH]c(/C=C\c2ccc(O)c(O)c2)nc(O)c1[N+](=O)[O-]` is higher in “hERG current change (%, negative = inhibition) at 10uM” value: 8.01% for the first, 16.2% for the second.

Going from `CCN(CC)Cc1cc(C(C)=O)ccc1OCC(C)C` to `CCCCOc1ccc(CN2CCN(CC)CC2)cc1`, the “hERG current change (%, negative = inhibition) at 10uM” value rises from -31.5% to -14.2%.

Going from `CC(C)c1ccc(C2N3CC4([N+](=O)[O-])CN2CC([N+](=O)[O-])(C3)C4(C)C)cc1` (centres unmarked) to `CN1CCN(CCOc2ccc(-c3ccccc3)cc2)CC1.Cl`, the “hERG current change (%, negative = inhibition) at 10uM” value falls from 28.4% to -56.3%.

First: CC(=O)c1sc2nc(=O)c(C)nn2c1C
Second: CN1CCN(CCCOc2ccc(-c3ccccc3)cc2)CC1.Cl
The “hERG current change (%, negative = inhibition) at 10uM” value of the first is higher: -0.703% for the first, -69.1% for the second.

First: CN1CCN(CCOc2ccc(Cc3ccccc3)cc2)CC1.Cl
Second: CCN1CCN(CCCOc2ccc(-c3ccccc3)cc2)CC1
The “hERG current change (%, negative = inhibition) at 10uM” value of the first is higher: -23.4% for the first, -71.9% for the second.

First: Cl.c1ccc(-c2ccc(OCCN3CCOCC3)cc2)cc1
Second: CCCCOc1ccc(OCCCN2CCOCC2)cc1.Cl
The “hERG current change (%, negative = inhibition) at 10uM” value of the first is higher: 3.74% for the first, -23.1% for the second.
